Experimental data taken from PubChem BioAssay AID720526 (National Center for Advancing Translational Sciences (NCATS), 2013).
Results filed as inconclusive are left out. Unmarked numbers belong to inactive results. The source made the active and inactive calls. Calls follow the shape of the dose curve; as a rule, active = well fitted activation curve with a large enough effect; inconclusive = small, poorly fitted or top-dose-only effect; inactive = no such curve, though single readings can be large or run the other way.

Assay: qHTS Assay for NPC1 Promoter Activators: Hit Validation Using Renila Luciferase Read-Out for NPC1; as to activity change, positive = activation: % of control where 0% means no effect
Conditions: Huh7 NPC1 promoter-luciferase reporter, luminescence, 24 h; series mostly up to 76.9 µM; activity change, positive = activation: at the top concentration
Method in brief: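 Huh7 cells stably carrying NPC promoter-luciferase reporter, exposed to compound for 24 h at 37 deg C. Luminescence read 10 min after adding luciferase detection reagent at room temperature.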
Potency is read from the fitted curve at half-maximal effect.

| SMILES | activity change, positive = activation [%] | Potency |
| --- | --- | --- |
| CC(Sc1ncnc2c1cnn2-c1ccccc1)C(=O)Nc1ccc(N2CCOCC2)cc1 (centres undefined) | -18 |  |
| O=C(CSc1nnc(-c2ccc([N+](=O)[O-])cc2)o1)Nc1ccccn1 | -72.1 |  |
| Cc1nc(SCC(=O)NC(=O)NC(C)(C)C)nc(C)c1C | -0.535 |  |
| CCOc1ccc(CNC(=O)C2CCCN(S(C)(=O)=O)C2)cc1OC (centres undefined) | -6.53 |  |
| CC(=O)NC(CCCN1C(=O)c2ccccc2C1=O)c1nnn(C)n1 (centres undefined) | -17.1 |  |
| COc1ccc(NC(=O)CN(C)C(=O)c2ccc(=O)[nH]c2)cc1 | -7.94 |  |
| COc1ccccc1N(C(=O)c1snc(C(N)=O)c1N)C(C(=O)NC1CCCCC1)c1cccc(OC)c1OC (centres undefined) |  | 11.6 µM (active) |
| CC(=O)c1cccc(NC(=O)N2CCOCC2)c1 | -6.02 |  |
| COc1ccc(C(c2nnnn2CCc2ccccc2)N2CCN(C3CCCC3)CC2)cc1 (centres undefined) |  | 13 µM (active) |
| CN(C)C(=O)[C@H]1C[C@H]1[C@@H](O)[C@H](CO)NC(=O)[C@H](COCc1ccccc1)NC(=O)OC(C)(C)C | -35.3 |  |
| CC(C)C(NC(=O)c1ccc([N+](=O)[O-])cc1Cl)C(=O)N1CCCC1 (centres undefined) | -2.08 |  |
| Cc1cc(C)c2c(N)c(C(=O)Nc3ccc([N+](=O)[O-])cc3)sc2n1 | -16.2 |  |
| NNC(=O)c1cccc(S(=O)(=O)Nc2cc(Cl)ccc2Cl)c1 | 16.5 |  |
| Cc1ccc(NC(=O)NC(=O)c2ccccc2)cc1F | -4.34 |  |
| CNC(=O)Cn1nc(C)c2ccccc2c1=O | -12.4 |  |
| N#C/C(=C\c1ccc[nH]1)C(=O)Nc1ccccc1Cl |  | 23.2 µM (active) |
| N#C/C(=N\Nc1ccc(Cl)cc1)C(=N)N1CCCCC1 | -69.1 |  |
| O=C(NC1CCCC1)C(c1ccc(F)cc1)N(C(=O)c1csnn1)c1ccccc1 (centres undefined) | 9.81 |  |
| Cc1nc(-c2ccccn2)sc1C(=O)Nc1ccc(F)cc1F | -4.57 |  |
| CCCOP(=O)(c1ccc(N(C)C)cc1)C(O)c1cccnc1 (centres undefined) | 5.33 |  |

| SMILES | activity change, positive = activation [%] | Potency |
| --- | --- | --- |
| O=C(CN1C(=O)COc2ccc(Cl)cc21)NCC1CCCO1 (centres undefined) | 2.71 |  |
| COCCNC(=O)C1CCC(CNS(=O)(=O)c2ccc(F)cc2)CC1 (centres undefined) | 0.674 |  |
| COC(=O)CSc1nc2cc3c(cc2cc1C#N)OCO3 | -11.1 |  |
| COc1ccc(/C=C\C(=O)c2c(O)ccc3c(C)cc(=O)oc23)cc1OC | -52.3 |  |
| Brc1ccccc1-c1nnc(CSc2nnc3sc4ccccc4n23)o1 | 3.11 |  |
| CC(Sc1nnc(C(F)(F)F)n1C)C(=O)Nc1ccc(S(N)(=O)=O)cc1 (centres undefined) | -6.53 |  |
| N#CC/C(N)=N/NC(=O)CCCNc1ncc(C(F)(F)F)cc1Cl | -24.6 |  |
| COc1ccc([N+](=O)[O-])cc1COc1ccc2c(-c3ccccc3)cc(=O)oc2c1 |  | 1.46 µM (active) |
| Cc1nc(-c2ccc(S(=O)(=O)Oc3ccc(Cl)cc3Cl)s2)cs1 | -47.3 |  |
| CCOc1cc(C2C(C#N)=C(N)Oc3n[nH]c(C)c32)ccc1OCCN1CCOCC1 (centres undefined) | 10.2 |  |
| NCCOc1ccccc1-c1ccccc1 | -17 |  |
| COc1ccc(-c2csc(Nc3ncccn3)n2)cc1C | 5.9 |  |
| Cc1ccc(C(=O)Nc2ccc(N3CCN(C)CC3)nc2)cc1 | -9.22 |  |
| COCc1cc(C)nc(N/N=C/c2ccc(-c3ccc(Cl)cc3[N+](=O)[O-])o2)c1C#N | 14.9 |  |
| COc1cccc(C2Nc3ccccc3NC3=C2C(=O)CC(C)(C)C3)c1 (centres undefined) | -5.16 |  |
| CCOC(=O)CSc1nc2cc(C)ccc2cc1C#N | -34.8 |  |
| Cc1cc(C)cc(N(CC(=O)NC2CCCC2)C(=O)CNC(=O)c2ccco2)c1 | 3.56 |  |
| Nc1nc(SCCO)[nH]c(=O)c1NC(=O)c1ccco1 | 10 |  |
| O=C(CSc1nnc(-c2ccccn2)o1)Nc1ccccc1F | 7.47 |  |
